# Test results: PubChem BioAssay (NCATS)
# “And” between values parts separate entries of the source, which are not always exact repeats. Equal entries are not always repeated. A number with no mark means an inactive call. Results filed as inconclusive are left out. Entries that show only a call come without a potency. The source made the active and inactive calls. Unless noted, calls follow the shape of the dose curve; as a rule, active = well fitted curve in the direction sought with a large enough effect; inconclusive = small, poorly fitted or top-dose-only effect, or another doubt; inactive = no such curve, though single readings can be large; an effect the other way counts as inactive or inconclusive.
# Experiments:
# [1] = test system: OV90; test: Primary qHTS to identify gynecologic anti-cancer compounds using libraries of approved drugs and bioactive compounds (AID 1345084); settings: Gynecologic cancer cell panel viability, ATPlite luminescence, 48 h; series mostly up to 57.5 µM; also: nearly all actives have a fitted effect of over 55% in size; also: potency is read from the fitted curve at half-maximal effect
# In short: (§1)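 ATP-based viability (ATPlite), 1,000 cells/well, 16 h pre-incubation, 48 h compound at 37 C, 5% CO2, 15 min RT before read.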
# [2] = test system: PA-1; test: as above; settings: Gynecologic cancer cell panel viability, ATPlite luminescence, 48 h; series mostly up to 57.5 µM
# In short: as §1
# [3] = test system: Tov-21-G; test: as above; settings: Gynecologic cancer cell panel viability, ATPlite luminescence, 48 h; series mostly up to 57.5 µM
# In short: as §1
# [4] = test system: Tov112D; test: as above; settings: Gynecologic cancer cell panel viability, ATPlite luminescence, 48 h; series mostly up to 57.5 µM
# In short: as §1
# [5] = test system: SKOV3; test: as above; settings: Gynecologic cancer cell panel viability, ATPlite luminescence, 48 h; series mostly up to 57.5 µM
# In short: as §1
# [6] = test system: astro; test: Drug repurposing screens with cells derived from glioblastoma tumor samples (AID 1345199); settings: viability, ATP luminescence, 48 h; series mostly up to 45.9 µM; also: nearly all actives have a fitted effect of over 40% in size; also: potency is read from the fitted curve at half-maximal effect
# In short: (§2)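 Four patient lines of CD133+ GBM neurospheres were screened at several concentrations; hits were retested in those lines plus three slower-growing GBM lines, using 48-hour treatment and ATP-based viability.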
# [7] = target: Nuclear receptor subfamily 1 group I member 2 (Rattus norvegicus) (UniProt Q9R1A7); test: qHTS assay for small molecule activators of the rat pregnane X receptor (rPXR) signaling pathway (AID 651751; call rule not given here); settings: rPXR reporter cells, luciferase (One-Glo), 24 h
# Nuclear receptor subfamily 1 group I member 2 (Rattus norvegicus), sequence (Q9R1A7 whole entry, looked up): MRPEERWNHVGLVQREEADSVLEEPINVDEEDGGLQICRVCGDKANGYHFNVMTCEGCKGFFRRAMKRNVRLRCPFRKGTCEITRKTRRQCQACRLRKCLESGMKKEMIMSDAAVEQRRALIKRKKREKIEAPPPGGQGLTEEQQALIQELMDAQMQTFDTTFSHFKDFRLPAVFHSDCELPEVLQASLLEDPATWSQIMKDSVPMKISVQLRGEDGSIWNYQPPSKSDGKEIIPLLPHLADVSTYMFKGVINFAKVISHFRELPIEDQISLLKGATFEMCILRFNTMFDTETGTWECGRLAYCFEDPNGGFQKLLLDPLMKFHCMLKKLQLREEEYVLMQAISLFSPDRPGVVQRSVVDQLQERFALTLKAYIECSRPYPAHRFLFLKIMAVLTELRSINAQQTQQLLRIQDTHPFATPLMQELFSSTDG
# [8] = qHTS assay to identify inhibitors of the type 1 interferon - major histocompatibility complex class I in skeletal muscle: Counter screen cell viability and HiBit confirmation (AID 1347412); settings: iHSKM muscle cells + IFN-b, HiBiT or CellTiter-Glo, 24 h; Potency: HiBiT; Viability, at 45.9 µM (top of the series); also: nearly all actives have a fitted effect of over 60% in size
# In short: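 Luminescence read-out: Nano-Glo HiBiT lytic signal from C-terminally HiBiT-tagged HLA-B in CRISPR-edited human myoblasts, plus CellTiter Glo ATP as viability counter screen. IFN-beta 4.0 ng/ml; 24 hrs treatment at 37 C, 5% CO2.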
# [9] = Drug repurposing screens with cells derived from glioblastoma tumor samples (AID 1345199); settings: GBM patient neurospheres viability, ATP luminescence, 48 h; also: nearly all actives have a fitted effect of over 40% in size; also: potency is read from the fitted curve at half-maximal effect
# In short: as §2
# [10] = at 46.1 µM (top of the series), tumour line C
# [11] = at 45.9 µM (top of the series), tumour line B
# [12] = at 45.9 µM (top of the series), tumour line D
# [13] = at 46 µM (top of the series), tumour line A
smiles,measurement,setting,value
CC(NC(CCc1ccccc1)C(=O)O)C(=O)N1C(=O)N(C)CC1C(=O)O (stereo not drawn),Potency,[1],inactive
same,Potency,[2],inactive
same,Potency,[3],inactive
same,Potency,[4],inactive
CCCCC(CC)COC(=O)c1ccccc1C(=O)O (stereo not drawn),Potency,[1],inactive
same,Potency,[2],inactive
same,Potency,[5],inactive
same,Potency,[3],inactive
same,Potency,[4],inactive
same,Potency,[6],inactive
same,max response,[7],1.45% and -0.807%
CCOC(=O)C1=C(C)NC(C)=C(C(=O)OCC)C1c1ccccc1/C=C/C(=O)OC(C)(C)C,Potency,[1],inactive
same,Potency,[2],inactive
same,Potency,[3],inactive
same,Potency,[4],inactive
N#CSCC(=O)O,Potency,[1],inactive
same,Potency,[2],inactive
same,Potency,[3],inactive
same,Potency,[4],inactive
O=c1[nH]c(=O)n([C@H]2O[C@H](CO)[C@@H](O)[C@@H]2O)cc1/C=C\Br,Potency,[1],inactive
same,Potency,[2],inactive
same,Potency,[3],inactive
same,Potency,[4],inactive
CCCC(=O)O[C@]1(C(=O)CCl)[C@@H](C)C[C@H]2[C@@H]3CCC4=CC(=O)C=C[C@]4(C)[C@@]3(F)C(=O)C[C@@]21C,Potency,[1],inactive
same,Potency,[2],inactive
same,Potency,[3],inactive
same,Potency,[4],inactive
Cc1ccc2ccc(Cl)cc2n1,Potency,[1],inactive
same,Potency,[2],inactive
same,Potency,[3],inactive
same,Potency,[4],inactive
CCCCCCCCCCCCCCCCCCNC(=O)OC1CCN(C(=O)OC[C@H](COC(=O)N(Cc2cccc[n+]2CC)C(=O)c2ccccc2OC)OC)CC1,Potency,[1],28.2 µM (active)
same,Potency,[2],12.6 µM (active)
same,Potency,[5],20 µM (active)
same,Potency,[3],25.1 µM (active)
same,Potency,[6],10 µM (active)
Cc1c(N)cccc1C(F)(F)F,Potency,[1],inactive
same,Potency,[2],inactive
same,Potency,[3],inactive
same,Potency,[4],inactive
CCCCN(CCCC)C(C(N)=O)c1ccc(OC)cc1 (stereo not drawn),Potency,[1],inactive
same,Potency,[2],inactive
same,Potency,[3],inactive
same,Potency,[4],inactive
O=C(CCCl)NCCc1ccccc1,Potency,[1],inactive
same,Potency,[2],inactive
same,Potency,[3],inactive
same,Potency,[4],inactive
N=C(N)c1ccc(OCCCOc2ccc(C(=N)N)cc2)cc1,Potency,[1],inactive
same,Potency,[2],inactive
same,Potency,[5],inactive
same,Potency,[4],inactive
same,Potency,[6],11.2 µM (active)
COc1ccc2c(c1)CCCC2=O,Potency,[1],inactive
same,Potency,[2],inactive
same,Potency,[3],inactive
same,Potency,[4],inactive
C[C@H]1C[C@@H]2[C@H]([C@@H](O)C[C@@]3(C)[C@H]2CC[C@]3(O)C(=O)CO)[C@@]2(C)C=CC(=O)C=C12,Potency,[1],inactive
same,Potency,[2],inactive
same,Potency,[5],inactive
same,Potency,[3],inactive
same,Potency,[4],inactive
same,Potency,[8],inactive
CCCCC(O)/C=C(C)/C=C/C=C/C(=O)N1CCCC1=O (stereo not drawn),Potency,[1],inactive
same,Potency,[2],inactive
same,Potency,[3],inactive
same,Potency,[4],inactive
Cc1cc(=O)oc2cc(O[C@@H]3SC[C@@H](O)[C@H](O)[C@H]3O)ccc12,Potency,[1],inactive
same,Potency,[2],inactive
same,Potency,[3],inactive
same,Potency,[4],inactive
Nc1ccc2cc3ccc(N)cc3nc2c1,Potency,[1],28.2 µM (active)
same,Potency,[2],7.94 µM (active)
same,Potency,[4],28.2 µM (active)
same,"activity, negative = cell killing",[9]; [10],-19.3%
same,Potency,[9]; tumour line A,22.4 µM (active)
same,Potency,[9]; tumour line B,14.1 µM (active)
same,Potency,[9]; tumour line D,7.94 µM (active)
same,Potency,[6],10 µM (active)
Cc1nc([N+](=O)[O-])cn1-c1ccc([N+](=O)[O-])cc1,Potency,[1],inactive
same,Potency,[2],inactive
same,Potency,[3],inactive
same,Potency,[4],inactive
same,Potency,[6],inactive
CC(CC1c2ccccc2CCc2ccccc21)CN(C)C (stereo not drawn),Potency,[1],17.8 µM (active)
same,Potency,[2],inactive
same,Potency,[3],inactive
same,Potency,[4],inactive
Cc1ccc(O)cc1,Potency,[1],inactive
same,Potency,[2],inactive
same,Potency,[3],inactive
same,Potency,[4],inactive
same,Potency,[6],inactive
CCCc1c2oc(C(=O)O)cc(=O)c2cc2c(=O)cc(C(=O)O)n(CC)c12,Potency,[1],inactive
same,Potency,[2],inactive
same,Potency,[3],inactive
same,Potency,[4],inactive
same,"activity, negative = cell killing",[9]; [11],-3.36%
same,"activity, negative = cell killing",[9]; [12],-8.4%
same,"activity, negative = cell killing",[9]; [13],-11%
same,"activity, negative = cell killing",[9]; [10],-12.7%
same,Potency,[6],inactive
C[C@H]1NCc2cc(-c3ccc4c(=O)c(C(=O)O)cn(C5CC5)c4c3OC(F)F)ccc21,Potency,[1],inactive
same,Potency,[2],inactive
same,Potency,[3],inactive
same,Potency,[4],inactive
same,"activity, negative = cell killing",[9]; [11],3.7%
same,"activity, negative = cell killing",[9]; [12],27.3%
same,"activity, negative = cell killing",[9]; [13],-27.3%
same,"activity, negative = cell killing",[9]; [10],-18%
same,Potency,[6],inactive
CN(C)CCOC(c1ccccc1)c1ccc(Br)cc1 (stereo not drawn),Potency,[1],12.6 µM (active)
same,Potency,[2],inactive
same,Potency,[3],inactive
same,Potency,[4],inactive
O=C(CO)[C@@H](O)[C@H](O)[C@@H](O)CO,Potency,[1],inactive
same,Potency,[2],inactive
same,Potency,[3],inactive
same,Potency,[4],inactive
same,"activity, negative = cell killing",[9]; [11],4.08%
same,"activity, negative = cell killing",[9]; [12],-8.89%
same,"activity, negative = cell killing",[9]; [13],-12.2%
same,"activity, negative = cell killing",[9]; [10],8.07%
same,Potency,[6],inactive
CC(NN)c1ccccc1 (stereo not drawn),Potency,[1],inactive
same,Potency,[2],inactive
same,Potency,[3],inactive
same,Potency,[4],inactive
same,"activity, negative = cell killing",[9]; [11],-17.4%
same,"activity, negative = cell killing",[9]; [12],-5.52%
same,"activity, negative = cell killing",[9]; [13],-23.7%
same,"activity, negative = cell killing",[9]; [10],-0.872%
same,Potency,[6],inactive
CCC(C(=O)NC(=O)NC(C)=O)c1ccccc1 (stereo not drawn),Potency,[1],inactive
same,Potency,[2],inactive
same,Potency,[3],inactive
same,Potency,[4],inactive
same,"activity, negative = cell killing",[9]; [11],-11.4%
same,"activity, negative = cell killing",[9]; [12],-13.3%
same,"activity, negative = cell killing",[9]; [13],-27.9%
same,"activity, negative = cell killing",[9]; [10],-4.25%
same,Potency,[6],inactive
Cc1cc(O)c2c(O)c3c(O)cccc3cc2c1,Potency,[1],inactive
same,Potency,[2],inactive
same,Potency,[3],inactive
same,Potency,[4],inactive
same,"activity, negative = cell killing",[9]; [11],-27.7%
same,Potency,[9]; tumour line A,14.1 µM (active)
same,Potency,[6],inactive
CCOC(=O)c1ccc(NC(=O)CN2CCCCC2)cc1,Potency,[1],inactive
same,Potency,[2],inactive
same,Potency,[3],inactive
same,Potency,[4],inactive
same,Potency,[6],inactive
Nc1ccc(C(=O)OCC(O)CO)cc1 (stereo not drawn),Potency,[1],inactive
same,Potency,[5],inactive
same,Potency,[3],inactive
same,Potency,[4],inactive
